Results on 9 compounds are retold here after PubChem BioAssay.

The nature of assay [1]: optical density shifts of acrAB sulA E. coli – strain DRC41, OD650, 48 h, E. coli filamentation inducer project, primary screen (AID 1152).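 Note: E. coli MC1000 strain DRC41 lacking acrAB efflux pump and sulA.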 As to conditions: higher = more signal, called active from +8 up or from −8 down.
Assay [2] is described as follows: probe aLefty1 binding on compound microarray – biochemical, small-molecule microarray, 635/667 nm fluorescence, primary screen (AID 1153).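 Note: score merges spot fluorescence with signal-to-noise ratio from the scanned slide images.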 As to conditions: higher = more signal.
A short description of assay [3]: plasmodial surface anion channel blockers, osmotic lysis – cell-based, P. falciparum Indochina, OD700, 1 h, primary screen (AID 1154). The following applies: P. falciparum Indochina infected RBC osmotic lysis, higher = more signal, called active from +8 up or from −8 down.
A short description of assay [4]: plasmodial surface anion channel blockers, osmotic lysis – cell-based, P. falciparum Indochina, OD700, 2 h, primary screen (AID 1155).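 Note: lysis reports solute entry through the parasite surface anion channel PSAC.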 As to conditions: P. falciparum Indochina infected erythrocytes, higher = more signal, called active from +8 up or from −8 down.
Assay [5] is described as follows: changes in parasitized red cell lysis, either direction – P. falciparum Indochina, OD700, 3 h, PSAC antagonist project, primary screen (AID 1156). As to conditions: P. falciparum-infected erythrocytes, osmotic lysis, higher = more signal, called active from +8 up or from −8 down.
A short description of assay [6]: plasmodial surface anion channel blockers, osmotic lysis – cell-based, P. falciparum Indochina, OD700, 18 h, primary screen (AID 1157). The following applies: P. falciparum Indochina infected erythrocytes, osmotic lysis OD700, 18 h; higher = more signal, called active from +8 up or from −8 down.
A short description of assay [7]: S6 kinase pathway phospho-S6 level changes – cell-based, A549, cytoblot, luminescence, serum-stimulated, primary screen (AID 1158).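 Note: serum-stimulated A549 lung adenocarcinoma cells; signal is phosphorylated S6 detected by cytoblot immunostaining with HRP secondary.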 As to conditions: 5 h, higher = more signal.
In assay [8] the target is NADPH oxidase 2 (Homo sapiens) (UniProt P04839). Nature of the assay: compounds shifting NOX2 Amplex Red fluorescence – cell-based, HEK293-NOX2, PMA-stimulated, NOX inhibitor project, primary screen (AID 1159). Note: test concentration not given here. As to conditions: 45 min, higher = more signal, called active from +8 up or from −8 down.
NADPH oxidase 2 (Homo sapiens), sequence (P04839 whole entry, looked up): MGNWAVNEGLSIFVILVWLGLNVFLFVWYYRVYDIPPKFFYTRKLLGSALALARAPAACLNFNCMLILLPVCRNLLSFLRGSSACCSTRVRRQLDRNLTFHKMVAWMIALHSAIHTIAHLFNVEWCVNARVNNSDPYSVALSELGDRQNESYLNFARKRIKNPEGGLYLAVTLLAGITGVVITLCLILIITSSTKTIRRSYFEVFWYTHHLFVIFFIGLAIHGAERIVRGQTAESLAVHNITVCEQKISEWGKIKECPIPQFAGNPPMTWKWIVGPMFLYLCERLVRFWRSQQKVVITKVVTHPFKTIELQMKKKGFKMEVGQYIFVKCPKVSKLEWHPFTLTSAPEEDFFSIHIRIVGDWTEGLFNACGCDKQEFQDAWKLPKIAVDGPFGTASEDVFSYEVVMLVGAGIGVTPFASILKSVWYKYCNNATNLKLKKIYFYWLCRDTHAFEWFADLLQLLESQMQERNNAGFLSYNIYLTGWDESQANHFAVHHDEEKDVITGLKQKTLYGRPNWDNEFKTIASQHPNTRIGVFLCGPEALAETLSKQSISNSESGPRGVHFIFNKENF
The target of assay [9] is NADPH oxidase 4 (Homo sapiens) (UniProt Q9NPH5). Nature of the assay: compounds shifting NOX4 Amplex Red fluorescence – cell-based, HEK293-NOX4, tetracycline-induced, NOX inhibitor project, primary screen (AID 1160). As to conditions: HEK293-NOX4, Amplex Red H2O2 fluorescence, 45 min; higher = more signal, called active from +8 up or from −8 down.
NADPH oxidase 4 (Homo sapiens), sequence (Q9NPH5 whole entry, looked up): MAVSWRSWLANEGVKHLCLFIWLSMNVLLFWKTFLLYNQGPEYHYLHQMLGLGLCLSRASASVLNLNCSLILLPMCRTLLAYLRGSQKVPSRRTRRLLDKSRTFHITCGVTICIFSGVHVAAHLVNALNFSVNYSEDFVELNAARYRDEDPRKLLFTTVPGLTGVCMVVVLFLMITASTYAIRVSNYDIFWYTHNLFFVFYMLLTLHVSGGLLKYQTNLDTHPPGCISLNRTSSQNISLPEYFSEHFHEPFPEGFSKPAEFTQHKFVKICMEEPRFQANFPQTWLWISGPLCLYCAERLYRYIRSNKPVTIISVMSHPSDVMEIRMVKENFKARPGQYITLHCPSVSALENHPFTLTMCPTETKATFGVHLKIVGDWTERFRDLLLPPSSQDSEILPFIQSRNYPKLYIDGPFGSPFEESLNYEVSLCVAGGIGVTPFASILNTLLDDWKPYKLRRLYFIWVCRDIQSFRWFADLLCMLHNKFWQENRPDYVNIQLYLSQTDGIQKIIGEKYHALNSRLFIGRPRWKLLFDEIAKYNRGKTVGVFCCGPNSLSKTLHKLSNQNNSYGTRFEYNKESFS
The target of assay [10] is NADPH oxidase 5 (Homo sapiens) (UniProt Q96PH1). Nature of the assay: compounds shifting NOX5 Amplex Red fluorescence – cell-based, HEK293-NOX5, NOX inhibitor project, primary screen (AID 1161). The following applies: HEK293-NOX5, ionomycin, 45 min, higher = more signal.
NADPH oxidase 5 (Homo sapiens), sequence (Q96PH1 whole entry, looked up): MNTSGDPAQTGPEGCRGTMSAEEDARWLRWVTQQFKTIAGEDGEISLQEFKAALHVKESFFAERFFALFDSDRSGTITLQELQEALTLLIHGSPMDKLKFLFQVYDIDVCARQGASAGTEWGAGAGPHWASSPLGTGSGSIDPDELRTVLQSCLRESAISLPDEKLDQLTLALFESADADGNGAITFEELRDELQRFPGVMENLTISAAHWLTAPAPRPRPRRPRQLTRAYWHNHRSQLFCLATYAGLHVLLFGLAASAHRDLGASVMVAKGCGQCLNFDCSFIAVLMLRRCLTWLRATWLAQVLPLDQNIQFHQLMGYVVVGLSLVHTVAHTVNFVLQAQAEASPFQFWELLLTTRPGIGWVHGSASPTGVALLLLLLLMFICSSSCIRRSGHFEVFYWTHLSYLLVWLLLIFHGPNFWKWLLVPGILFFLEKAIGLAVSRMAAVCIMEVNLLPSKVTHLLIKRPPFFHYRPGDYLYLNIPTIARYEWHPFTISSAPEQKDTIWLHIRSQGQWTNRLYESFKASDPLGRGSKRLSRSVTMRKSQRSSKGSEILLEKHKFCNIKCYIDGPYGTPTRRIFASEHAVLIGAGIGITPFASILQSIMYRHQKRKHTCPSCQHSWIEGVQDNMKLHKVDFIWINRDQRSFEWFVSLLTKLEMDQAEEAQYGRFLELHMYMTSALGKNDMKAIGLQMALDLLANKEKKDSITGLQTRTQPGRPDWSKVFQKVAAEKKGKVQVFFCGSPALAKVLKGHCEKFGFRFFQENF
The nature of assay [11]: compound effects on lung adenocarcinoma cell viability – A549, calcein-AM fluorescence, 48 h, basal, profiling panel (AID 1162). Note: test concentration not given here. As to conditions: higher = more signal.
Assay [12] is described as follows: compound effects on differentiated 3T3-L1 adipocyte viability – cell-based, 3T3-L1 adipocytes, calcein-AM fluorescence, 48 h, basal, profiling panel (AID 1163). Note: test concentration not given here. As to conditions: 3T3-L1 adipocytes viability, higher = more signal.
Assay [13] can be described thus: compound effects on hepatocellular carcinoma cell viability – HepG2, calcein-AM fluorescence, 48 h, basal, profiling panel (AID 1164). Note: test concentration not given here. The following applies: higher = more signal.
Assay [14] is described as follows: compound effects on multiple myeloma cell viability – MM1S, calcein-AM fluorescence, 48 h, basal, profiling panel (AID 1165). Note: test concentration not given here. As to conditions: higher = more signal.
Assay [15] can be described thus: calcein-AM signal in unstimulated myeloma cells – cell-based, calcein-AM fluorescence, 48 h, PK04 Diversity Set, profiling panel (AID 1166).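 Note: cells grown under basal conditions without added stimulus; test concentration not given here.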 As to conditions: RPMI8226 myeloma viability, higher = more signal.
A short description of assay [16]: JC-1 mitochondrial signal, unstimulated HepG2 cells – cell-based, JC-1 fluorescence, 24 h, 100 nL compound, profiling panel (AID 1167). Note: test concentration not given here. As to conditions: HepG2 mitochondrial potential, higher = more signal.
Assay [17] can be described thus: JC-1 mitochondrial signal, unstimulated adipocytes – cell-based, JC-1 fluorescence, 3T3-L1 adipocytes, 24 h, 100 nL compound, profiling panel (AID 1168). Note: test concentration not given here. As to conditions: JC-1 mitochondrial fluorescence, higher = more signal, called active from +8 up or from −8 down.
Assay [18] is described as follows: JC-1 mitochondrial signal, unstimulated myeloma cells – cell-based, JC-1 fluorescence, RPMI8226, 24 h, 100 nL compound, profiling panel (AID 1169). Note: test concentration not given here. As to conditions: JC-1 mitochondrial potential fluorescence, higher = more signal.
Assay [19] is described as follows: JC-1 mitochondrial signal, unstimulated MM1S myeloma – cell-based, JC-1 fluorescence, 24 h, 100 nL compound, profiling panel (AID 1170). Note: test concentration not given here. As to conditions: MM1S mitochondrial potential, higher = more signal.
Assay [20] can be described thus: resazurin metabolic signal in A549 cells – cell-based, resazurin fluorescence, 24 h, PK04 Diversity Set, profiling panel (AID 1171). Note: test concentration not given here. As to conditions: A549 viability, higher = more signal, called active from +8 up or from −8 down. (Alamar Blue is a resazurin reagent that responds to reducing activity.)

Calls of active or inactive are those of the source.

In the case of `CCCCCN1CC=CC23O[C@@H]4C=CCCOC(=O)C4[C@H]2C(=O)N(CCCCCO)[C@@H]3C1=O` (stereo not given in full), the z-score is 1.09 (inactive) in assay [1]; 1.73 (inactive) in assay [3]; 1.1 (inactive) in [4]; 2.68 (inactive) in assay [5]; 0.575 (inactive) in assay [6]; 0.708 in assay [7]. The z-score in assay [8] is 1.36 (inactive); in assay [9], 0.228 (inactive); in [10] it was 1.32; in assay [11], 0.0264; in assay [12], -1.3; in assay [13] it was 0.542. For the same compound, the z-score is 1.8 in assay [14]; 1.74 in [15]; 0.301 in assay [16]; -0.0303 (inactive) in assay [17]; 0.159 in [18]; -0.849 in assay [19]. The z-score in assay [20] is 0.26 (inactive). This compound also yielded a composite z-score in assay [2] of -0.0984.
With `C=C(COC)/C(=C/C[C@H](OC(C)=O)c1ccc(CO)o1)c1cc(C(=O)OC)ccc1OC`, the z-score was 0.506 (inactive) in assay [1]; 1.25 (inactive) in [3]; -2.29 (inactive) in assay [4]; 0.672 (inactive) in [5]; -2.07 (inactive) in assay [6]; 0.873 in assay [7]. For the same compound, the z-score in [8] is -1.85 (inactive); in assay [9] it was -1.92 (inactive); in assay [10], -1.14; in [11], -0.588; in [12], 0.635; in assay [13], -0.603. The z-score was -0.659 in [14]; -0.0381 in [15]; -0.527 in assay [16]; -0.29 (inactive) in assay [17]; -0.0437 in [18]; 0.000891 in assay [19]. Besides, the z-score in assay [20] is -0.369 (inactive). Also, in assay [2], the composite z-score was -0.193.
Turning to `CC(C)NC(=O)[C@@H]1c2ccccc2C(=O)N(C2Cc3ccccc3C2)[C@H]1c1ccc(CO)cc1`, the z-score is 0.814 (inactive) in [1]; 3.41 (inactive) in [3]; 0.119 (inactive) in assay [4]; 0.121 (inactive) in [5]; 0.182 (inactive) in assay [6]; 0.0063 in assay [7]. Further, the z-score was -0.402 (inactive) in assay [8]; 0.0797 (inactive) in assay [9]; -0.994 in assay [10]; 1.54 in assay [11]; -0.27 in assay [12]; 1.22 in [13]. In addition, the z-score in assay [14] was 0.543; in assay [15], 0.982; in [16], 3.83; in assay [17], 0.976 (inactive); in assay [18] it was 0.459; in [19], -0.096. Moreover, the z-score in assay [20] was 1.81 (inactive). For the same compound, the composite z-score in assay [2] was 0.11.
Take `Cc1ccc(S[C@]2(C(=O)NC3CC3)CC(=O)N(Cc3ccccc3)[C@@H]2c2ccc(CO)cc2I)cc1`: the z-score in [1] is 1.24 (inactive); in [3] it was 7.63 (inactive); in assay [4] it was 1.12 (inactive); in assay [5], -0.282 (inactive); in assay [6], 0.401 (inactive); in assay [7], 0.402. For the same compound, the z-score in [8] was 1.7 (inactive); in assay [9], -1.16 (inactive); in assay [10], 1.1; in assay [11] it was 2.11; in [12], 0.388; in [13], 0.935. Also, the z-score in assay [14] was -1.99; in assay [15], -2.06; in assay [16] it was 1.55; in assay [17], 0.679 (inactive); in assay [18], -0.525; in assay [19] it was -1.26. For the same compound, the z-score in [20] was 0.618 (inactive). Moreover, the composite z-score in [2] is 0.238.
For `CN1C(=O)C2C=CC(C(O)C3CC=CCC3)N(N(c3ccccc3)c3ccccc3)C2C1=O` (stereo not given), the z-score in [1] was -0.866 (inactive); in assay [3], 0.19 (inactive); in assay [4], 1.01 (inactive); in [5], -0.255 (inactive); in [6] it was 1.29 (inactive); in assay [7], -0.496. For the same compound, the z-score is -0.625 (inactive) in [8]; 0.21 (inactive) in assay [9]; 0.224 in assay [10]; -0.0631 in assay [11]; -1.9 in assay [12]; 0.125 in assay [13]. Moreover, the z-score in assay [14] was 0.535; in assay [15], -0.785; in assay [16], -0.77; in assay [17], -0.339 (inactive); in assay [18] it was -0.23; in [19], -0.711. Besides, the z-score in [20] was -0.501 (inactive). Moreover, in [2], the composite z-score is 0.329.
Regarding `COC(=O)[C@@]1(Cc2ccc(F)cc2)[C@H]2c3cc(C(=O)N(C)C)n(Cc4ccc(Cl)c(C(F)(F)F)c4)c3C[C@H]2CN1C(=O)c1ccccc1`, the z-score is -1.91 (inactive) in assay [1]; 7.17 (inactive) in [3]; 2.13 (inactive) in [4]; 0.512 (inactive) in [5]; 1.72 (inactive) in assay [6]; -0.186 in assay [7]. The z-score in assay [8] was 0.23 (inactive); in assay [9], -1.2 (inactive); in assay [10], 0.627; in assay [11] it was -1.16; in assay [12] it was -0.207; in assay [13] it was -1.04. In addition, the z-score was -2.26 in [14]; -4.06 in assay [15]; 1.96 in assay [16]; -1.47 (inactive) in [17]; -0.854 in [18]; -1.54 in assay [19]. Further, in assay [20], the z-score was -1.27 (inactive). In assay [2], this compound returned a composite z-score of 1.54.
Take `COC(=O)[C@@]1(Cc2ccc(OC)cc2)[C@@H]2C(=CC(=O)[C@H]2CC(=O)C(=O)N2CCCC2)CN1C(=O)c1ccccc1`: the z-score in assay [1] was -0.97 (inactive); in assay [3] it was 5.48 (inactive); in [4], 0.368 (inactive); in assay [5], 1.51 (inactive); in assay [6] it was 1.18 (inactive); in [7], 0.0866. Besides, the z-score in assay [8] is 0.143 (inactive); in assay [9], 1.54 (inactive); in assay [10], 1.14; in assay [11] it was -0.0504; in assay [12], -0.386; in assay [13] it was -0.167. The z-score in assay [14] is -0.565; in assay [15], -1.17; in assay [16], 0.718; in assay [17], -0.407 (inactive); in [18], -0.356; in [19], -1.69. In assay [20], the z-score was 0.408 (inactive). Moreover, the composite z-score in assay [2] came to 0.114.
As for `O=C(c1ccccc1)N1C(=O)[C@@]2(Cc3ccccc31)N=C(c1ccc(OCCCO)cc1)O[C@H]2c1ccccc1`, the z-score was -0.632 (inactive) in assay [1]; 14.6 (active) in [3]; 2.37 (inactive) in assay [4]; 3.04 (inactive) in assay [5]; 1.03 (inactive) in assay [6]; -0.256 in [7]. The z-score in assay [8] was -0.595 (inactive); in assay [9], -0.0485 (inactive); in assay [10], -1.74; in [11], -1.31; in assay [12] it was 0.668; in [13], -1.58. Moreover, the z-score in [14] is -3.54; in assay [15] it was -4.36; in assay [16], 0.157; in [17], 0.479 (inactive); in assay [18], -1.19; in assay [19] it was -2.17. In addition, the z-score in [20] was -1.62 (inactive). The compound further gave a composite z-score in [2] of 0.554.
As to `NC(=O)NCC#Cc1ccc2c(c1)[C@]1(C(=O)N2)[C@H](c2ccc(O)cc2)N2[C@H](c3ccccc3)[C@H](c3ccccc3)OC(=O)[C@H]2[C@@H]1C(=O)O`, the z-score in [1] is -0.876 (inactive); in assay [3] it was 3.1 (inactive); in [4], 0.179 (inactive); in [5], 0.259 (inactive); in assay [6], 0.485 (inactive); in [7], -0.0856. Besides, the z-score in [8] was 0.879 (inactive); in assay [9], -0.0146 (inactive); in assay [10], -0.305; in [11], 0.517; in assay [12] it was 0.145; in assay [13], 0.829. Moreover, the z-score is 0.343 in assay [14]; -1.12 in assay [15]; -1.2 in assay [16]; -1.47 (inactive) in assay [17]; 0.183 in [18]; -0.713 in assay [19]. In [20], the z-score is -0.397 (inactive). In [2], this compound gave a composite z-score of -0.573.
